# Source: PubChem BioAssay (NCI)
# This is part of a sample that, as a whole, favours compounds with a hit. Of some 83,000 tested, about 20% had one in any assay.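 Activity criterion: percent growth below 10, measured after cells in 96-well plates were exposed to a single compound concentration for 48 hours.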 A number with no mark means an inactive call. Calls of active or inactive are those of the source.
# Test system: MDA-MB-468 breast
# Assay: NCI-60 one-dose screen, 48 h (100 = growth as untreated, 0 = no growth, -100 = all killed)
# Settings: 10 µM unless noted
row,Compound,growth
1,O=C(O)c1cn(C2CC2)c2cc(N3CCN(C(=O)c4cc(-c5ccc(Cl)cc5)nc5ccccc45)CC3)c(F)cc2c1=O,99%
2,CC1=C(C)C(=O)C(Nc2cccc(C(=O)OC(C)(C)C)c2)=CC1=O,37.5%
3,CC/C(=C(/c1ccc(Cl)cc1)c1ccc(OCCN2CCCCC2)cc1)c1ccc(Cl)cc1,51.9%
4,CCOC(=O)c1c(C)nc2c(c1N)/C(=C/c1ccc[nH]1)C(=O)N2Cc1ccc(C(F)(F)F)cc1,58.7%
5,CC(=NCc1ccccc1)c1ccc(O)cc1O,118%
6,Cc1cc(C(=O)O)c(C)cc1C(=O)O,96.6%
7,COc1cc(/C=C/c2cc(/C=C/c3ccc(O)c(OC)c3)n(C(=O)Nc3ccc(C)cc3C)n2)ccc1O,-30.3% (active)
8,O=C(NCCc1ccccc1)/C(=C\c1ccc(Cl)cc1Cl)NC(=O)c1ccccc1,95.1%
9,C=CCOC(=O)C1=C(C)NC2=C(C(=O)CC(C)(C)C2)C1c1ccc(OC)cc1 (stereo not given),110%
10,Cc1ccc([C@H]2c3[nH]c4ccccc4c3C[C@H]3C(=O)N(CCCCCCC(=O)NO)CC(=O)N23)s1,37.3%
11,Cc1cc2nc3c4cc(O)ccc4n(CCN(C)C)c3nc2cc1C,-38.4% (active)
12,Cc1ccc(C(=O)NCCNc2nccc(-c3c(-c4cccc(F)c4)nc4sccn34)n2)cc1,38.7%
13,NCCN1CCN(c2nc(-c3ccccc3)nc3nc(-c4ccccc4)oc23)CC1,-33.6% (active)
14,COc1cccc(/C=N/NC(=O)c2cnn3c2NC(c2ccccc2)C3)c1Oc1ccccc1 (stereo not given),47.3%
15,O=S(=O)(Nc1cc(Cl)cc(Cl)c1)c1ccc(-c2cnc(C3CC3)o2)cc1,2.06% (active)
16,C=C1CC2(OC1=O)C(=O)N(CCCN1C(=O)C3(CC(=C)C(=O)O3)c3ccccc31)c1ccccc12 (stereo not given),-34% (active)
17,Cn1cc(-c2csc(-c3cn(CCNC(=O)OC(C)(C)C)c4ccc(F)cc34)n2)c2cccnc21,19.5%
18,O=C1/C(=C/c2ccc(Cl)cc2)CN(Cc2cn(CCCNc3ccnc4cc(Cl)ccc34)nn2)C/C1=C\c1ccc(Cl)cc1,-69.8% (active)
19,NCCCOc1cc2ccccc2cc1C(=O)Nc1ccc(Cl)cc1OC(=O)c1cc2ccccc2cc1OCCCN,-86% (active)
20,CCCCOC(=O)c1ccc(NC(=O)CCl)cc1,50%

row,Compound,growth
1,c1ccc2c(Nc3cccc4ccccc34)cccc2c1,61.8%
2,Cc1ccc(C(=O)Nc2ccc(CN3CCN(C)CC3)c(C(F)(F)F)c2)cc1C#Cc1cnc(N)c2ccc(C#N)cc12,34.9%
3,O=S(=O)(NCCCNc1nccc(-c2c(-c3ccc(F)c(O)c3)nc3occn23)n1)c1ccc(Cl)cc1,62.2%
4,COC(=O)[C@@H]1CCCN1C(=O)[C@H]1CCCN1C(=O)[C@@H](Cc1c[nH]c2ccccc12)NC(=S)Nc1cc(C(F)(F)F)cc(C(F)(F)F)c1,29.2%
5,O=C(CSc1nnc(-c2ccc(Cl)cc2)n1-c1ccccc1)Nc1ccccc1Cl,78.5%
6,Clc1cc(Cl)c(Cl)nn1,102%
7,CCN(CC)CC(O)CNc1c2ccc([N+](=O)[O-])cc2nc2cc(OC)c(OC)cc12 (stereo not given),-44.5% (active)
8,Cc1ccc(C2CC(c3ccc(Nc4nc(NCCO)nc(Nc5ccc(Cl)cc5)n4)cc3)=Nc3c(N)nc(N)nc3N2)cc1 (stereo not given),-80% (active)
9,N#CC1=C(N)Oc2c(c(=O)[nH]c3ccc(Cl)cc23)C12C(=O)c1ccccc1C2=O,96.6%
10,CCCCCCNC(=O)Oc1ccc(/C(=C(\C)c2ccc(OC)cc2)c2ccc(OCCN3CCCCC3)cc2)cc1,75.6%
11,CCCCCCCO,96.4%
12,Cc1ccc(O)c(Cc2ccccc2)c1,101%
13,COc1ccc2c(c1)oc1c(C)c3c(c(C)c12)C(=O)N(CCOS(C)(=O)=O)C3=O,127%
14,COc1ccc(-c2cc(/C=C/C(=O)c3cc(OC)c(OC)c(OC)c3)[nH]n2)cc1OC,-63.8% (active)
15,Cc1cc(F)cc(NS(=O)(=O)c2ccc(-c3cnc(C4CC4)o3)cc2)c1,-1.16% (active)
16,O=C1Nc2ccccc2/C1=N/N=C/c1ccsc1,78.3%
17,Cn1c(SCC(=O)c2cccs2)nc2ccccc2c1=O,68.7%
18,CN1CCN(CCCOc2ccc3nc(Nc4cc(Cl)cc(Cl)c4)ccc3c2)CC1,-74.4% (active)
19,CCCNNC(=O)/C=C/c1ccc(CNCCc2c(C)[nH]c3ccccc23)cc1,32.8% [2.5 µM]
20,COc1cccc2c1Cc1ccccc1-2,99%
